These results are taken from PubChem BioAssay (Tox21).

A short description of assay [1]: Caspase-3/7 induction in HepG2 cells by small molecules, qHTS assay (AID 1346978; active = well fitted curve in the direction sought with a large enough effect in the repeat runs; an effect the other way counts as inactive or inconclusive; also: nearly all actives have a fitted effect of over 15% in size; also: potency is read from the fitted curve at half-maximal effect). The gist of the method:
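Wild-type HepG2 cells, 2,000/well, settled 5 hr at 37 C and 5% CO2, then compound-treated for 17 hr; caspase-3/7 activity read by luminescent Caspase-Glo 3/7 after 30 min at room temperature.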

Assay [2] addresses Acetylcholinesterase (Homo sapiens) (UniProt P22303). Nature of the assay: Acetylcholinesterase (AChE) small molecule antagonists: colormetric cell-based qHTS assay (AID 1347395). Also: % is scaled to controls: 0 for no effect and ±100 for the full control effect; nearly all actives have a fitted effect of over 30% in size. The gist of the method:
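SH-SY5Y cells, plated overnight at 37 C, were exposed to compounds for 30 min at 37 C and 5% CO2. Acetylthiocholine plus DTNB was then added, and thiocholine from endogenous AChE was quantified colorimetrically after 90 min at 37 C.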

Assay [3] shares this target. Nature of the assay: Acetylcholinesterase (AChE) small molecule antagonists: enzyme-based qHTS assay (AID 1347397). Also: % is scaled to controls: 0 for no effect and ±100 for the full control effect; nearly all actives have a fitted effect of over 55% in size. The settings on record: Potency: AChE enzyme activity inhibition; outcome: AChE enzyme activity inhibition. The gist of the method: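 Enzyme inhibition was scored from DTNB-detected thiocholine formed by recombinant human AChE acting on acetylthiocholine. The 30 min compound preincubation and 10 min substrate reaction were both run at room temperature, with DMSO as vehicle control.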

The target is the same in assay [4]. The assay is described as follows: Acetylcholinesterase (AChE) small molecule antagonists: fluorescence cell-based qHTS assay (AID 1347398). Also: % is scaled to controls: 0 for no effect and ±100 for the full control effect; nearly all actives have a fitted effect of over 50% in size. As to conditions: Potency: AChE activity; outcome: AChE activity. The gist of the method:
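Endogenous acetylcholinesterase of SH-SY5Y neuroblastoma cells is measured in situ. After overnight attachment and 30 min compound exposure, cells receive acetylthiocholine and Thiolite Green; fluorescence is read after 40 min at room temperature.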

Assay [5] shares this target. Nature of the assay: Acetylcholinesterase (AChE) small molecule antagonists: enzyme-based qHTS assay with human liver microsomes (AID 1347399). Also: % is scaled to controls: 0 for no effect and ±100 for the full control effect; nearly all actives have a fitted effect of over 60% in size. As to conditions: Potency: qHTS inhibition; outcome: qHTS inhibition. The gist of the method:
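Recombinant human AChE (50 mU/mL in the enzyme mix) and human liver microsomes (0.25 mg/mL final) were preincubated with compound and NADPH (0.25 mg/mL final) for 30 min at 37 C. Acetylthiocholine/DTNB was then added; thiocholine was read colorimetrically after 10 min at room temperature.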

Assay [6] addresses Androgen receptor (Homo sapiens) (UniProt P10275). Nature of the assay: qHTS assay to identify small molecule antagonists of the androgen receptor (AR) signaling pathway (AID 743035; active = well fitted inhibition curve with a large enough effect in the signal ratio in the repeat runs, not every such curve was filed as active; the % refers to the signal ratio; also: % is scaled to controls: 0 for no effect and ±100 for the full control effect). The gist of the method: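 Fluorescence from a beta-lactamase FRET substrate (LiveBLAzer B/G, 2 h, room temperature) measured inhibition of R1881-stimulated signaling in GeneBLAzer AR-UAS-bla HEK293 cells exposed to compound for 16 h at 37C.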

Assay [7] has the same target. Nature of the assay: qHTS assay to identify small molecule agonists of the androgen receptor (AR) signaling pathway (AID 743036; active = well fitted activation curve with a large enough effect in the signal ratio in the repeat runs, with a control signal flat, not every such curve was filed as active; the % refers to the signal ratio; also: potency is read from the fitted curve at half-maximal effect). The gist of the method: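 HEK293 cells stably carrying a UAS-driven beta-lactamase reporter (GeneBLAzer AR-UAS-bla-GripTite) were plated at 2,000 cells/well, rested 4 h at 37C, then exposed to compounds in DMSO for 16 h. LiveBLAzer B/G FRET substrate was added for 2 h at room temperature; fluorescence read.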

For assay [8] the target is unchanged. Nature of the assay: qHTS assay to identify small molecule agonists of the androgen receptor (AR) signaling pathway using the MDA cell line (AID 743040; active = well fitted curve in the direction sought with a large enough effect in the repeat runs; an effect the other way counts as inactive or inconclusive; also: potency is read from the fitted curve at half-maximal effect; nearly all actives have a fitted effect of over 20% in size). The gist of the method:
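Human breast carcinoma MDA-kb2 reporter cells (MMTV-luc, AR/GR elements) were treated for 16 h at 37C in 0% CO2 following a 5 h settling period. Signal was quantified by ONE-Glo luminescence.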

Assay [9] shares this target. The assay is described as follows: qHTS assay to identify small molecule antagonists of the androgen receptor (AR) signaling pathway using the MDA cell line (AID 743042; active = well fitted curve in the direction sought with a large enough effect in the repeat runs; an effect the other way counts as inactive or inconclusive; also: % is scaled to controls: 0 for no effect and ±100 for the full control effect; nearly all actives have a fitted effect of over 55% in size). The gist of the method: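 MDA-kb2 breast carcinoma cells carrying MMTV-luciferase (AR/GR responsive) were co-treated with compounds and the agonist R1881 for 16 h at 37C. Inhibition read as ONE-Glo luminescence; CellTiter-Fluor fluorescence measured in parallel for cytotoxicity.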

The target of assay [10] is Nuclear receptor subfamily 1 group I member 2 (Rattus norvegicus) (UniProt Q9R1A7). Nature of the assay: Rat pregnane X receptor (rPXR) activation by small molecules, qHTS assay (AID 1346983; active = well fitted curve in the direction sought with a large enough effect in the repeat runs; an effect the other way counts as inactive or inconclusive; also: % is scaled to controls: 0 for no effect and ±100 for the full control effect; nearly all actives have a fitted effect of over 20% in size). As to conditions: rPXR luciferase reporter cells, One-Glo luminescence, 24 h; max activation: stronger effect = higher value. The gist of the method:
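Cell-based rPXR activation assay: rPXR cells, 2,000 per well, rested 5hr at 37 C, then exposed to compounds in DMSO for 24 hr at 37 C. Luciferase activity read by One-Glo luminescence after 30 min at room temperature.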

Assay [11] has as its target Nuclear receptor subfamily 1 group I member 2 (Homo sapiens) (UniProt O75469). The assay is described as follows: CYP3A4 induction through human pregnane X receptor (PXR) by small molecules, qHTS assay (AID 1346984; active = well fitted curve in the direction sought with a large enough effect in the repeat runs; an effect the other way counts as inactive or inconclusive; also: nearly all actives have a fitted effect of over 40% in size; also: potency is read from the fitted curve at half-maximal effect). The gist of the method: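 Luminescence readout: luciferase signal after One-Glo (30 min, room temperature), following 3 h at 37C with 3uM final Luciferin-IPA P450 substrate. Cells were DPX-2 (HepG2, PXR/CYP3A4-luc co-transfected) dosed for 24 h.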

The target is the same in assay [12]. Nature of the assay: Human pregnane X receptor (PXR) activation by small molecules, qHTS assay (AID 1346985; active = well fitted curve in the direction sought with a large enough effect in the repeat runs; an effect the other way counts as inactive or inconclusive; also: % is scaled to controls: 0 for no effect and ±100 for the full control effect; nearly all actives have a fitted effect of over 40% in size). The gist of the method:
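DPX-2 cells (HepG2 co-transfected with a PXR response element and a CYP3A4-promoter luciferase construct) were seeded at 2,000 per well, rested 5 hr at 37C, then exposed to DMSO-dissolved compounds for 24 hr. Activation was read as luciferase luminescence.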

For assay [13], the target named is Estrogen receptor (Homo sapiens) (UniProt P03372). Nature of the assay: qHTS assay to identify small molecule antagonists of the estrogen receptor alpha (ER-alpha) signaling pathway (AID 743069; active = well fitted curve in the direction sought with a large enough effect in the signal ratio in the repeat runs, not every such curve was filed as active; the % refers to the signal ratio; also: % is scaled to controls: 0 for no effect and ±100 for the full control effect). The gist of the method:
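Reporter cells (ER-alpha-bla, HEK293 background) are conditioned overnight in stripped-serum medium (2% charcoal-stripped FBS). Compound and 17beta-estradiol exposure runs 18 hr at 37C, 5% CO2.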

Assay [14] deals with Peroxisome proliferator-activated receptor delta (Homo sapiens) (UniProt Q03181). The assay is described as follows: qHTS assay to identify small molecule antagonists of the peroxisome proliferator-activated receptor delta (PPARd) signaling pathway (AID 743215; active = well fitted inhibition curve with a large enough effect in the signal ratio in the repeat runs, not every such curve was filed as active; the % refers to the signal ratio;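 also: cells stimulated with agonist L165041 at 300 nM final during compound exposure; series mostly up to about 62 µM; % is scaled to controls: 0 for no effect and ±100 for the full control effect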). The gist of the method:
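Read-out is beta-lactamase FRET fluorescence, measured 2 h after substrate addition at room temperature. Beforehand, UAS-bla HEK293H cells carrying the PPARd reporter were exposed to compounds with L165041 at 300 nM final for 17 h at 37 C.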

Assay [15] in a line: qHTS assay for small molecule activators of the heat shock response signaling pathway (AID 743210; active = well fitted activation curve with a large enough effect in the signal ratio in the repeat runs, with a control signal flat, not every such curve was filed as active; the % refers to the signal ratio;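 also: HeLa cells with beta-lactamase reporter driven by heat shock elements; series mostly up to about 63 µM; % is scaled to controls: 0 for no effect and ±100 for the full control effect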). The gist of the method:
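Quantitative high-throughput format using an engineered HeLa line in which heat shock response elements drive beta-lactamase; after 5 h with compound, cells received a B/G FRET substrate and fluorescence was read.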

The target in assay [16] is Thyrotropin receptor (Homo sapiens) (UniProt P16473). The assay is described as follows: qHTS assay to identify small molecule antagonists of the thyroid stimulating hormone receptor (TSHR) signaling pathway (AID 1259385). Also: % is scaled to controls: 0 for no effect and ±100 for the full control effect; nearly all actives have a fitted effect of over 20% in size. The gist of the method:
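TSHR-HEK293 cells (800/well) plated 18 h, then compounds with Ro20-1724 and TSH at 1.5 ng/mL final, 30 min at room temperature. cAMP quantified by HTRF (cAMP-d2/anti-cAMP-cryptate, 1 h); 15 concentrations in triplicate.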

Where “and” joins values, the source holds several entries; their conditions need not be identical. Equal entries are not always repeated. A number with no mark means an inactive call. Records with an inconclusive call do not appear. Calls of active or inactive are those of the source. Unless noted, calls follow the shape of the full dose curve.

Chain of Nuclear receptor subfamily 1 group I member 2 (Rattus norvegicus) (Q9R1A7 whole entry, looked up): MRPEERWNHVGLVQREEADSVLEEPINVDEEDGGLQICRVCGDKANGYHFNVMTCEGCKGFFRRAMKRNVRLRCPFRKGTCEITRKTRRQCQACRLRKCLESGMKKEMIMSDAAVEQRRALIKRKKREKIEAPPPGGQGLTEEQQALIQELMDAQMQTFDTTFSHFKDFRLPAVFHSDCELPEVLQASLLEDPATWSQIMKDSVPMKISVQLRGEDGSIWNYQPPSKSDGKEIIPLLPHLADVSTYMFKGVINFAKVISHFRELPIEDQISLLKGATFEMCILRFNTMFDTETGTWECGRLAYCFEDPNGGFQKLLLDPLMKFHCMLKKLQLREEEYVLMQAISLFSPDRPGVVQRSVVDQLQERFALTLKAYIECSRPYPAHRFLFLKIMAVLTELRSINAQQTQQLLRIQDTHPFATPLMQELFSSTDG
Chain of Androgen receptor (Homo sapiens) (P10275 whole entry, looked up): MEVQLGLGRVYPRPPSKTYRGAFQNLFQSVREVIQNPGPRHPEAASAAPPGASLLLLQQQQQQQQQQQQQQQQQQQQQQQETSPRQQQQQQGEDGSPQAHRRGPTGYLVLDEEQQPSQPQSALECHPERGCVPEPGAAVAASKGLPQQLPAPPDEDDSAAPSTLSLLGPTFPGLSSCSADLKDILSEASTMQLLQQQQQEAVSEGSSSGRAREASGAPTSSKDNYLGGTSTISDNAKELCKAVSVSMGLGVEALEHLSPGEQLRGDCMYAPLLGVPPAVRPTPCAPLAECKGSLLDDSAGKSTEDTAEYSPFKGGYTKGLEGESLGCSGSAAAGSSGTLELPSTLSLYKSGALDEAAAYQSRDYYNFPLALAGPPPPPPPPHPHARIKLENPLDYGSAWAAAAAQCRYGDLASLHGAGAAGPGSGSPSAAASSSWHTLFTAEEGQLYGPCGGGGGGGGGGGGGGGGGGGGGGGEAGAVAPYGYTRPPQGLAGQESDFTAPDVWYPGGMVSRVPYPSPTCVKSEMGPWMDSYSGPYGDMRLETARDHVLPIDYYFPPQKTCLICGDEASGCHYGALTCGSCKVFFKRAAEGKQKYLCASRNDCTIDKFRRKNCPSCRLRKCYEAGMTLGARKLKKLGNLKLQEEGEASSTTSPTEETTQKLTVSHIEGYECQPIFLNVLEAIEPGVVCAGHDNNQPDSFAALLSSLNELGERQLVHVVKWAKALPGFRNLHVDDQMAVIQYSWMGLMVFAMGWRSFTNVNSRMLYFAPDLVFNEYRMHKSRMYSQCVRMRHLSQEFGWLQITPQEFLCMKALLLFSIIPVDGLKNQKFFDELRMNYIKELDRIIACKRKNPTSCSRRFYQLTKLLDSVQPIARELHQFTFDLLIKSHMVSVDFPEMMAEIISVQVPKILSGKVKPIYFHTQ
Chain of Estrogen receptor (Homo sapiens) (P03372 whole entry, looked up): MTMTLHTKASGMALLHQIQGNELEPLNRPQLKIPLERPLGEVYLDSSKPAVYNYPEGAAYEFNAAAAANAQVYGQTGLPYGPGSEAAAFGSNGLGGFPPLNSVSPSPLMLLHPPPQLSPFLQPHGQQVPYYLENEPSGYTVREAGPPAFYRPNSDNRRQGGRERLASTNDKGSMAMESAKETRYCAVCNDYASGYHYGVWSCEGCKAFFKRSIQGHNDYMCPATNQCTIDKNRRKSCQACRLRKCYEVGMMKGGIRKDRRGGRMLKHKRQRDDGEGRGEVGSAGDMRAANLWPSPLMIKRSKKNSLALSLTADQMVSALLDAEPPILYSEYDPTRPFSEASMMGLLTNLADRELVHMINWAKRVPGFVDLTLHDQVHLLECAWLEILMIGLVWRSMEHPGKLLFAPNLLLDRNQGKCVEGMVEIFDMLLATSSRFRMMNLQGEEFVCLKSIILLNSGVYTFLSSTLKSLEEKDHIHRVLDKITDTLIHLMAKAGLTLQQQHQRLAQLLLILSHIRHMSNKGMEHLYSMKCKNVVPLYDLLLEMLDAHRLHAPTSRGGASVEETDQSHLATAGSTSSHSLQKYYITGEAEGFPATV
Chain of Acetylcholinesterase (Homo sapiens) (P22303 whole entry, looked up): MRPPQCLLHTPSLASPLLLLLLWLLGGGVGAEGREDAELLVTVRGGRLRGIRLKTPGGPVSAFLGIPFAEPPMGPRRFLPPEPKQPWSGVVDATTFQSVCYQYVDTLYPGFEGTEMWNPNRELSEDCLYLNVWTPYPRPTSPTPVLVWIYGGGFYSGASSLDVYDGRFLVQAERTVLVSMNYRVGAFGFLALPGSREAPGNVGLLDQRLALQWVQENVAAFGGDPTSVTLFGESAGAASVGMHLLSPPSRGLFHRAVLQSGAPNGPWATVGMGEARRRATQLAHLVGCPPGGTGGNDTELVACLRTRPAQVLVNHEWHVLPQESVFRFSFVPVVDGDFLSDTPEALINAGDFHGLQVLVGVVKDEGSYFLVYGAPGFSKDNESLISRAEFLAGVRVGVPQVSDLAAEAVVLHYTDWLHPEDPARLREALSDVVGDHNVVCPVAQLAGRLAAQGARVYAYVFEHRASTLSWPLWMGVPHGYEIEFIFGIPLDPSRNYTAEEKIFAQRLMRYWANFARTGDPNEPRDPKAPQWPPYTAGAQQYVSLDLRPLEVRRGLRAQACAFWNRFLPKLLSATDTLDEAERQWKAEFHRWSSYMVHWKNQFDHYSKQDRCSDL
Chain of Peroxisome proliferator-activated receptor delta (Homo sapiens) (Q03181 whole entry, looked up): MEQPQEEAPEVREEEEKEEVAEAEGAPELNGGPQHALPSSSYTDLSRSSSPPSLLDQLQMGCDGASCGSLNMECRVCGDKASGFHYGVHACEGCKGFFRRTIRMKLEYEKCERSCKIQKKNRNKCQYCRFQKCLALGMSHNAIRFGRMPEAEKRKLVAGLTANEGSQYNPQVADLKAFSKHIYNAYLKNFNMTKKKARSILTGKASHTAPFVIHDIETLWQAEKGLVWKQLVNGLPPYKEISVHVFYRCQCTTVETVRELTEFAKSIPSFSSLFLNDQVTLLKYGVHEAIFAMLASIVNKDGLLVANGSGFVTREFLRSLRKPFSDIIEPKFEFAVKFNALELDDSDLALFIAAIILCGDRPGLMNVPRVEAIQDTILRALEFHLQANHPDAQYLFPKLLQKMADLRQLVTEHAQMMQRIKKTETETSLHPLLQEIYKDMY
Chain of Thyrotropin receptor (Homo sapiens) (P16473 whole entry, looked up): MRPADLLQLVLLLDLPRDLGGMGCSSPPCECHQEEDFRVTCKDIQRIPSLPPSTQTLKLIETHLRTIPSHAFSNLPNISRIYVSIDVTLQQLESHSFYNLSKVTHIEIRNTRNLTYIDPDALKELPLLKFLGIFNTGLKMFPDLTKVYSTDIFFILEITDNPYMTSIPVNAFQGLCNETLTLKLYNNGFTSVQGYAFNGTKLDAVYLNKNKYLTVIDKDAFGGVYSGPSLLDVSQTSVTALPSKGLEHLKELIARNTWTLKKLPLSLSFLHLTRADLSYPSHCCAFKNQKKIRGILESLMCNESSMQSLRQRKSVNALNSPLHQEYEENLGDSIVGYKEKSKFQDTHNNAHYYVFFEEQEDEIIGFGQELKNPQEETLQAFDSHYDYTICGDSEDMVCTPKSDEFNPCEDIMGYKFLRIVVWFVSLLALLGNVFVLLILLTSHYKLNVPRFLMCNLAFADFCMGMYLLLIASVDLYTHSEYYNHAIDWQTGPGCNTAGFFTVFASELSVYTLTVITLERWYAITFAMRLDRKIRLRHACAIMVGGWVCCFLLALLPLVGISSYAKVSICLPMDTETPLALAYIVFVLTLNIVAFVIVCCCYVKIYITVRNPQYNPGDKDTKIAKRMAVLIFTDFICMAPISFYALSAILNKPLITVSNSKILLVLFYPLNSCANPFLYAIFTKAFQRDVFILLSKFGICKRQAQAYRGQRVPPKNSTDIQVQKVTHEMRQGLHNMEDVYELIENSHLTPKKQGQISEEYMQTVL

Regarding `COc1cc2c(cc1OC)[C@@H]1CC(=O)[C@@H](CC(C)C)CN1CC2`, the Potency result in assay [1], in assay [2], in assay [3], in assay [4] and in [5] was “inactive” throughout.

Take `Brc1ccccc1-c1ccccc1`: the Potency result in assay [1], in assay [2], in assay [3], in assay [4] and in assay [5] was “inactive” in each case.

Consider `Cc1ccccc1-n1c(CF)nc2ccc(N)cc2c1=O`, for which the Potency result in [6], in assay [7], in [9] and in assay [12] was “inactive” each time. Further, the Potency was 26.6 µM (active) in assay [8] and 7.08 µM (active) in assay [11]. Besides, in [10], the max activation is -3.24%.

`Cc1ccc(C)cc1`: the Potency result in assay [1], in assay [2], in [3], in assay [4] and in assay [5] was “inactive” in each case.

Take `CN[C@H]1C[C@@H](N)[C@H](O)[C@@H](O[C@@H]2O[C@H](CO)[C@H](O)[C@@H]3OC4(O[C@H]23)O[C@H](C(N)CO)[C@H](O)[C@H](O)[C@H]4O)[C@@H]1O` (stereo partly specified): the Potency entry in assay [13], in assay [11] and in assay [12] was “inactive” throughout. The max activation in assay [10] is -3.01%.

Turning to `Cc1ccccc1N=O`, the Potency result in [14], in assay [1], in [2], in [3], in [4] and in assay [5] was “inactive” throughout.

`C[C@]12C[C@H]3S[C@H]3C[C@@H]1CC[C@@H]1[C@@H]2CC[C@]2(C)[C@@H](O)CC[C@@H]12`: the Potency in assay [7] is 0.0032 µM (active); in assay [8] it was 0.0003 µM (active). Moreover, the Potency result in assay [9], in assay [11] and in assay [12] was “inactive” each time. Also, in [10], the max activation is 11.2%.

As for `CCCC(C)(COC(N)=O)COC(=O)NC1CC1` (stereo unspecified), the max activation in [10] was -2.91%. In addition, the Potency result in assay [11] and in assay [12] was “inactive” throughout.

On to `CC(=O)OC(C)=O`, for which the Potency result in assay [15], in [1], in assay [2], in [3], in [4] and in assay [5] was “inactive” each time.

On to `C=CCN(C1=NCCN1)c1c(Cl)cccc1Cl`, for which the Potency entry in assay [13], in [11] and in [12] was “inactive” in each case. Further, the max activation in assay [10] was -3.97%.

With `COc1ccc(CCN2CCC(Nc3nc4ccccc4n3Cc3ccc(F)cc3)CC2)cc1`, in [1], the Potency is 26.6 µM (active).

As to `O=C(Cl)c1cccc(C(=O)Cl)c1`, the Potency entry in assay [1], in assay [2], in [3], in assay [4] and in assay [5] was “inactive” each time.

Regarding `CNC(=O)Oc1ccc2c(c1)[C@]1(C)CCN(C)[C@@H]1N2C`, the Potency entry in assay [1] was “inactive”.

As for `CN=C1CN(O)C(c2ccccc2)=c2cc(Cl)ccc2=N1`, the Potency entry in assay [13], in assay [11] and in assay [12] was “inactive” throughout. The max activation in assay [10] is -1.86% and 4.26%.

`CCOc1ccc2c3c1O[C@H]1[C@@H](O)C=C[C@H]4[C@@H](C2)N(C)CC[C@@]341`: the Potency result in assay [13] and in assay [12] was “inactive” each time. Moreover, the max activation in assay [10] was -1.03%. Besides, in assay [11], the Potency is 7.94 µM (active).

For `CC(C)(C)OCC1CO1` (stereo unspecified), the Potency entry in assay [16], in assay [2], in assay [3], in [4] and in [5] was “inactive” throughout.

With `c1ccc2c(c1)ccc1ncccc12`, the Potency result in assay [1], in assay [2], in [3], in [4] and in [5] was “inactive” in each case.

Turning to `COc1ccc(C)cc1N`, the Potency entry in assay [1], in assay [2], in assay [3], in [4] and in assay [5] was “inactive” throughout.

Regarding `Clc1ccc(Cl)c(Cl)c1Cl`, the Potency entry in assay [1], in assay [2], in assay [3], in [4] and in assay [5] was “inactive” in each case.

Regarding `Nc1ccc(N)c2ccccc12`, the Potency entry in assay [1], in assay [2], in [3], in assay [4] and in [5] was “inactive” in each case.
